Test results published in PubChem BioAssay (Tox21).
Inconclusive results are not listed. A call without a number means that no potency is given here. Calls of active or inactive are those of the source. Unless noted, the call rests on the fitted dose curve; in most records, active means well fitted curve in the direction sought with a large enough effect in the repeat runs; inconclusive means weak or mixed curves; inactive means no such curve, though single readings can be large; an effect the other way counts as inactive or inconclusive.

How the values were obtained:
[1] = qHTS assay to identify small molecule antagonists of the estrogen related receptor (ERR) signaling pathway (AID 1224819; further: nearly all actives have a fitted effect of over 50% in size); details: ERR reporter cell line, luciferase inhibition; series mostly up to 46.1 µM
How it was run: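 Luminescence readout (One-Glo, 30 min, RT) of ERR cell line after 18 h compound exposure at 37 C; cells seeded 2,000/well, pre-incubated 6 h, compounds pinned from DMSO stocks.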

[2] = qHTS assay to identify small molecule agonists of the estrogen related receptor (ERR) signaling pathway (AID 1224820); details: ERR reporter cell line, luciferase agonist mode; series mostly up to 46.1 µM
How it was run: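 Quantitative HTS of the LOPAC library used NTP ERR reporter cells treated 18 h at 37 C. Signal is luminescence after One-Glo addition and a 30 min room-temperature incubation.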

[3] = tested on: estrogen-related receptor alpha (ERRalpha) with PGC-1alpha coactivator, human; test: qHTS assay to identify small molecule antagonists of the estrogen related receptor signaling pathway with the pleiotropic PPARgamma coactivator (PGC) (AID 1224821; calls by dose curve; further: nearly all actives have a fitted effect of over 50% in size); details: ERR/PGC reporter cell line, luciferase, antagonist mode; series mostly up to 46.1 µM
How it was run: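 Quantitative HTS for antagonism: PGC/ERR cells received compounds after 6 h attachment and were incubated 18 h at 37 C, with luminescence (One-Glo) as the endpoint.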

[4] = qHTS assay to identify small molecule antagonists of the estrogen related receptor signaling pathway with the pleiotropic PPARgamma coactivator (PGC) cell viability counter screen (AID 1224822;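 further: viability read after 17.5 h compound exposure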); details: ERR/PGC reporter cell line viability counter screen; series mostly up to 46.1 µM
How it was run: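 PGC/ERR cells were plated at 2,000 per well and allowed 6 h to settle before compound addition. Following 17.5 h at 37 C, CellTiter-Fluor reagent was added and fluorescence was read 30 min later.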

[5] = qHTS assay to identify small molecule agonists of the estrogen related receptor signaling pathway with the pleiotropic PPARgamma coactivator (PGC) (AID 1224823); details: ERR/PGC reporter cell line, luciferase agonist mode; series mostly up to 46.1 µM
How it was run: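 Cell-based luciferase assay in the NTP-supplied PGC/ERR line, 2,000 cells/well; 18 h compound exposure at 37 C, luminescence after One-Glo.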
Potency means the concentration at half of the fitted maximal effect.

Row | SMILES | Potency [1] | Potency [2] | Potency [3] | Potency [4] | Potency [5]
1 | N[C@@H](Cc1ccc(F)cc1)C(=O)O | inactive | inactive | inactive | inactive | inactive
2 | CC(C)(C)NCC(O)COc1cccc2[nH]c(=O)[nH]c12 (stereo not given) | inactive | inactive | inactive | inactive | inactive
3 | CC(C)NC[C@H](O)c1ccc(O)c(O)c1 | inactive | inactive | inactive | inactive | inactive
4 | NC/C=C\C(=O)O | inactive | inactive | inactive | inactive | inactive
5 | C=C/C(C)=C/[C@@]1(C)SC(=O)C(C)=C1O | inactive | inactive | inactive | inactive | inactive
6 | N#Cc1cc2nc(O)c(O)nc2cc1[N+](=O)[O-] | inactive | inactive | inactive | inactive | inactive
7 | O=C(O)CCC(=O)N1CCCC1C(=O)O (stereo not given) | inactive | inactive | inactive | inactive | inactive
8 | NC(=O)CNCCC(c1ccccc1)c1ccccc1 | inactive | inactive | inactive | inactive | inactive
9 | CN(C)C(N)=NCCC[C@H](N)C(=O)O | inactive | inactive | inactive | inactive | inactive
10 | Nc1nc(Nc2ccccc2)nc2c1ncn2[C@@H]1O[C@H](CO)C(O)[C@H]1O (stereo not given in full) | inactive | inactive | inactive | inactive | 1.44 µM (active)
11 | COc1cccc(-c2cc(=O)c3ccccc3o2)c1N | inactive | 1.96 µM (active) | inactive | inactive | 1.88 µM (active)
12 | Cn1c(=O)c2[nH]c(-c3ccccc3)nc2n(C)c1=O | inactive | inactive | inactive | inactive | inactive
13 | CC(C)Cc1ccc([C@H](C)C(=O)O)cc1 | inactive | inactive | inactive | inactive | inactive
14 | NC(CCCP(=O)(O)O)C(=O)O (stereo not given) | inactive | inactive | inactive | inactive | inactive
15 | CC1(C)CCC2=C(O1)c1ccccc1C(=O)C2=O | 9.44 µM (active) | inactive | 13.3 µM (active) | 18.8 µM (active) | inactive
16 | O=S(=O)(c1cccc2c(I)cccc12)N1CCCNCC1 | inactive | inactive | inactive | inactive | inactive
17 | Cc1ccc2c(c1)C(N1CCN(C)CC1)=Nc1cccnc1N2 | inactive | inactive | inactive | inactive | inactive
18 | CC1C(=O)N(C)C(=O)c2nc[nH]c21 (stereo not given) | inactive | inactive | inactive | inactive | inactive
19 | C[N+]1(CCCCC[N+]2(C)CCCC2)CCCC1 | inactive | inactive | inactive | inactive | inactive
20 | CN1CCc2ccccc2Cc2[nH]c3ccccc3c2CC1 | inactive | inactive | inactive | inactive | inactive

Row | SMILES | Potency [1] | Potency [2] | Potency [3] | Potency [4] | Potency [5]
21 | CC[C@H]1OC(=O)[C@H](C)[C@@H](O[C@H]2C[C@@](C)(OC)[C@@H](O)[C@H](C)O2)[C@H](C)[C@@H](O[C@@H]2O[C@H](C)C[C@H](NC)[C@H]2O)[C@](C)(O)C[C@@H](C)CN(C)[C@H](C)[C@@H](O)[C@]1(C)O | inactive | inactive | inactive | inactive | inactive
22 | C1CCc2nnnn2CC1 | inactive | inactive | inactive | inactive | inactive
23 | NC1C=CC=C(C(=O)O)C1 (stereo not given) | inactive | inactive | inactive | inactive | inactive
24 | CNc1ncnc2c1ncn2[C@H]1C[C@H](OP(=O)(O)O)[C@@H](COP(=O)(O)O)O1 | inactive | inactive | inactive | inactive | inactive
25 | O=C(O)C1CCCNC1 (stereo not given) | inactive | inactive | inactive | inactive | inactive
26 | COc1ccc(-c2ccc(N)[n+](CCCC(=O)O)n2)cc1 | inactive | inactive | inactive | inactive | inactive
27 | Nc1ccc(N2C(=O)c3ccccc3C2=O)c(Cl)c1 | inactive | inactive | inactive | inactive | inactive
28 | NCCCCNCCCN | inactive | inactive | inactive | inactive | inactive
29 | CCCCOc1cc(CC2CNC(=O)N2)ccc1OC (stereo not given) | inactive | inactive | inactive | inactive | inactive
30 | NC(=S)c1ccc[n+]([C@@H]2O[C@@H](COP(=O)([O-])OP(=O)(O)OC[C@H]3O[C@@H](n4cnc5c(N)ncnc54)[C@H](OP(=O)(O)O)C3O)C(O)C2O)c1 (stereo not given in full) | inactive | inactive | inactive | inactive | 18.8 µM (active)
31 | CCNC(=O)[C@H]1O[C@@H](n2cnc3c(N)nc(NCCc4ccc(CCC(=O)O)cc4)nc32)[C@H](O)C1O (stereo not given in full) | inactive | inactive | inactive | inactive | 1.28 µM (active)
32 | CC(C)(Sc1ccc(CCN(CCCCC2CCCCC2)C(=O)NC2CCCCC2)cc1)C(=O)O | inactive | inactive | inactive | inactive | inactive
33 | COCCOc1cc2nc[nH]c(=O)c2cc1OCCOC | inactive | inactive | inactive | inactive | inactive
34 | CC[C@@H](C)[C@H]1O[C@]2(CC[C@@H]1C)C[C@@H]1C[C@@H](C/C=C(\C)[C@@H](O[C@H]3C[C@H](OC)[C@@H](O[C@H]4C[C@H](OC)[C@@H](O)[C@H](C)O4)[C@H](C)O3)[C@@H](C)/C=C/C=C3\CO[C@@H]4[C@H](O)C(C)=C[C@@H](C(=O)O1)[C@]34O)O2 | 12.3 µM (active) | inactive | 16.8 µM (active) | 23.7 µM (active) | inactive
35 | O=[N+]([O-])c1cccc2cn[nH]c12 | inactive | inactive | inactive | inactive | inactive
36 | CSC(N)=NCCC[C@H](N)C(=O)O | inactive | inactive | inactive | inactive | inactive
37 | O=C(O)CC1CCCc2ccccc2C1O (stereo not given) | inactive | inactive | inactive | inactive | inactive
38 | NCCC1CCCC(CCN)N1 (stereo not given) | inactive | inactive | inactive | inactive | inactive
39 | N[C@H](CO)C(=O)O | inactive | inactive | inactive | inactive | inactive
40 | Nn1nnc2ccccc21 | inactive | inactive | inactive | inactive | inactive

Row | SMILES | Potency [1] | Potency [2] | Potency [3] | Potency [4] | Potency [5]
41 | CCCCCCCCCCCCCCCC(=O)OC(CC(=O)O)C[N+](C)(C)C (stereo not given) | inactive | inactive | inactive | inactive | inactive
42 | COC(=O)C(N)Cc1ccc(Cl)cc1 (stereo not given) | inactive | inactive | inactive | inactive | inactive
43 | CCCn1c(=O)c(C)cn2nc(N)nc12 | inactive | inactive | inactive | inactive | inactive
44 | O=c1[nH]c2ccccc2c2ccccc12 | inactive | inactive | inactive | inactive | inactive
45 | CN[C@H](CC(C)C)C(=O)N[C@H]1C(=O)N[C@@H](CC(N)=O)C(=O)N[C@H]2C(=O)N[C@H]3C(=O)N[C@H](C(=O)N[C@H](C(=O)O)c4cc(O)cc(O)c4-c4cc3ccc4O)[C@H](O)c3ccc(c(Cl)c3)Oc3cc2cc(c3O[C@@H]2O[C@H](CO)[C@@H](O)[C@H](O)[C@H]2O[C@H]2C[C@](C)(N)[C@H](O)[C@H](C)O2)Oc2ccc(cc2Cl)[C@H]1O | inactive | inactive | inactive | inactive | inactive
46 | NC(=O)c1cccc(N)c1 | inactive | inactive | inactive | inactive | inactive
47 | CCCCCCC(=O)OC1CC(C)(C)NC(C)(C)C1 | inactive | inactive | inactive | inactive | inactive
48 | N[C@@H](CS(=O)O)C(=O)O | inactive | inactive | inactive | inactive | inactive
49 | N[C@@H](Cc1ccc(O)c(I)c1)C(=O)O | inactive | inactive | inactive | inactive | inactive
50 | Clc1nccc2c1ccc1ccccc12 | inactive | inactive | inactive | inactive | inactive
51 | Cc1ccc(O)c(N=Nc2ccccc2)n1 | inactive | 8.41 µM (active) | inactive | 5.52 µM (active) | inactive
52 | NCCCNCCCCNCCCN | inactive | inactive | inactive | inactive | inactive
53 | CC(=O)NCCc1c[nH]c2ccc(O)cc12 | inactive | inactive | inactive | inactive | inactive
54 | CNC(=O)[C@H]1O[C@@H](n2cnc3c(NCc4ccc(N)cc4)ncnc32)[C@H](O)C1O (stereo not given in full) | inactive | inactive | inactive | inactive | inactive
55 | Cc1nc(N=Nc2ccc(C(=O)O)cc2)c(COP(=O)(O)O)c(C=O)c1O | inactive | inactive | inactive | inactive | inactive
56 | OC[C@H]1O[C@@H](n2cnc3c(NC4CCCC4)ncnc32)[C@H](O)C1O (stereo not given in full) | inactive | inactive | inactive | inactive | 3.1 µM (active)
57 | NCCCS(=O)(=O)O | inactive | inactive | inactive | inactive | inactive
58 | OCC1NCC(O)C(O)C1O (stereo not given) | inactive | inactive | inactive | inactive | inactive
59 | NC1(C(=O)O)CCc2cc(C(=O)O)ccc21 (stereo not given) | inactive | inactive | inactive | inactive | inactive
60 | COc1ccccc1CN[C@@H]1CCCN[C@@H]1c1ccccc1 | inactive | inactive | inactive | inactive | inactive
